Only some compounds are listed: those with a hit (about 3.5% of all), similar ones and a draw of the others.
TEAD-YAP block: TEAD-YAP interaction inhibition; HEK-TIYL cells, TEAD-Gal4/YAP UAS-luciferase luminescence; AID 1259422; inhibition, % at 9.12 µM; 1.4% of 640,000 active; in the data active = inhibition above about 32%;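 also: 0% = median of test compound wells and 100% = reference inhibitor wells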
FBW7 activator: activators of human E3 ligase FBW7; AlphaScreen FBW7–phospho-cyclin E peptide binding, activator screen; normalized activity (activation), % at 26.1 µM; 0.13% of 650,000 active; in the data active = normalized activity above about 1.9%;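 also: purified mutant Fbw7 with reduced substrate affinity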
MITF primary: human MITF inhibition, primary screen; inhibition, % at 2.6 µM; 0.91% of 650,000 active; O75030; AlphaScreen MITF homodimerization, bead proximity signal; in the data active = inhibition above about 50%;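 also: 0% = vehicle wells with protein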
Target sequence (O75030 whole entry, looked up): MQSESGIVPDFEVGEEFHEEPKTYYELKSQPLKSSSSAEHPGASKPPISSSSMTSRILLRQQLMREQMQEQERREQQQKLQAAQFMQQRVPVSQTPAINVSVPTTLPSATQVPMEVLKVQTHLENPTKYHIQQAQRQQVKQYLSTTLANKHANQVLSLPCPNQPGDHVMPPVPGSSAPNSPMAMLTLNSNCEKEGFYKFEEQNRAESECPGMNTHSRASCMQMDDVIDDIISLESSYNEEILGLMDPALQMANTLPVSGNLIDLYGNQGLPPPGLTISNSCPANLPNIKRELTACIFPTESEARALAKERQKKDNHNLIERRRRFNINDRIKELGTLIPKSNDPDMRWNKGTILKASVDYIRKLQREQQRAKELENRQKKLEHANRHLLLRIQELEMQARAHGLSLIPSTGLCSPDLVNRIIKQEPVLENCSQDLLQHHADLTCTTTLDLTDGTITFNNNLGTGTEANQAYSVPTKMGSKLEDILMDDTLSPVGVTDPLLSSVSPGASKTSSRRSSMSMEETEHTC
GPR151 activ: human GPR151 activation; activation, % at 11.2 µM; AID 1508602; 1% of 650,000 active; PathHunter beta-arrestin GPR151 cells, luminescence; Q8TDV0; in the data active = activation above about 4.9%;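 also: 0% = median of compound wells and 100% = cells with positive control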
An asterisk follows results filed as active.

SMILES	TEAD-YAP block	FBW7 activator	MITF primary	GPR151 activ
Cc1ccc(CNC(=O)Cn2nnc(-c3ccc(NC(=O)c4ccccc4F)cc3)n2)cc1	-9.7	0.1	0.9	-0.3
CNC(=O)c1ccccc1Nc1cc(NC(=O)Cc2cccc(OC)c2)ncc1C(F)(F)F	63.6*	-0.2	-9.5	1.4
COc1cc(SC)ccc1C(=O)Nc1nc2c(s1)C(=O)CC(C)(C)C2	-22.1	0.6	12.9	-1.7
CC(=O)c1ccc(NC2=C(N3CCOCC3)C(=O)c3ccccc3C2=O)cc1	0.2	-0.4	3.1	-0.2
COC(=O)COc1c(Cl)cc(/C=C2/NC(=O)N(c3ccccc3)C2=O)cc1Cl	-0.8	0.0	19.7	-0.8
COc1cccc(CN2CCN(Cc3ccco3)[C@@H](C)C2)c1	2.3	-0.1	2.8	-1.2
CC1=NC2(CCN(S(C)(=O)=O)CC2)N=C1c1ccccc1	-5.1	-0.8	0.3	0.1
Cc1ccc(OC(=O)c2ccccc2Cl)c(-n2nc3ccccc3n2)c1	-20.1	7.6*	-0.3	-1.2
O=C1CCCC2=C1C(c1ccc(Br)cc1)Nc1ccc(C(=O)c3ccccc3)cc1N2 (stereo not given)	51.2*	0.5	-0.7	-0.7
O=C(O)c1cc(S(=O)(=O)NCc2ccccn2)c(Cl)cc1Cl	-4.4	-0.1	-6.9	0.7
O=C(CN(Cc1ccccc1)S(=O)(=O)c1ccc(Cl)cc1)Nc1ccc2c(c1)OCCO2	-10.9	-0.1	-14.1	-0.6
Nc1cccc2c1C(=O)c1c(oc3c1ccc1ccccc13)C2=O	78.3*	-0.3	-2.8	-1.6
CCOc1ccccc1/C=N\NC(=O)CCn1cnc2ccccc21	2.0	-0.1	5.0	1.4
Cc1nc2ccc(C(=O)NC3CCCCCC3)cc2nc1C	49.8*	0.3	-16.2	-7.4
O=C(Nc1ccc2scnc2c1)c1ccc2ccccc2c1	66.0*	-0.1	6.5	-4.8
O=C1c2ccc(-c3nc4ccccc4o3)cc2C(=O)N1CC1CCCO1 (stereo not given)	-16.4	-0.1	0.7	0.1
Cc1ccccc1C(=O)O/N=C(\N)c1ccccn1	48.7*	-0.1	9.4	-8.0
c1ccc(CNc2ccnc3c(-c4ccc5c(c4)OCO5)cnn23)nc1	2.5	1.9*	6.3	-1.0
COCCN1C(=S)NC2c3ccccc3OC13CCCC23 (stereo not given)	35.6*	-0.2	3.8	0.0
O=C(Cn1ccc(=NCc2ccccc2)cc1)c1ccc(I)cc1	65.9*	-0.1	-9.6	1.0
CC(=O)Nc1ccc(Nc2nc(N3CCCC3CO)nc3nc[nH]c23)cc1 (stereo not given)	4.8	0.7	8.4	-0.2
CC(=O)NC(c1ccco1)c1cc([N+](=O)[O-])c2cccnc2c1O (stereo not given)	-1.6	-0.4	55.1*	-0.9
O=C(O)/C=C\C(=O)Nc1ccc2cn[nH]c2c1	47.0*	-0.6	-5.2	-0.1
COc1ccc(C)cc1NC(=O)CNC(=O)c1nn(-c2ccc(OC)c(OC)c2)c(=O)c2ccccc12	34.5*	-0.2	-5.2	-0.3
Cc1ccc(N2C(=O)C(Cl)=C(Nc3cc(Cl)ccc3O)C2=O)cc1	41.4*	0.2	13.2	-1.6
SMILES	TEAD-YAP block	FBW7 activator	MITF primary	GPR151 activ
O=C(c1cccc(Br)c1)c1cn[nH]c1-c1ccccc1O	45.7*	0.2	5.2	1.2
CC(C)n1cnc2c(NCc3ccccc3)nc(-c3ccc(C(N)=O)cc3)nc21	8.8	0.1	-6.0	1.4
CC(C)N1CCN(Cc2cccn2-c2cccnc2)CC1CCO (stereo not given)	-5.0	0.2	1.9	-0.5
Cc1nc2ccc(S(=O)(=O)NCc3ccc(C(C)(C)C)cc3)cc2s1	7.6	0.1	-5.4	2.1
CC(=O)Oc1ccc(-c2nc3ccc(C)cc3s2)cc1	97.9*	0.1	1.4	-6.2
CCOc1ccc(/C=C/C(O)=C2/C(=O)NC3(C)CC2c2ccccc2O3)cc1OC (stereo not given)	48.9*	-0.1	-13.6	-1.2
COC(=O)c1ccc(CN2CCC(N(CC3CC3)S(=O)(=O)c3cccs3)CC2)cc1	0.1	-0.2	-1.3	2.4
C#CCOc1c(Cl)cc(C2C3=C(CCCC3=O)NC3=C2C(=O)CCC3)cc1OCC	1.7	0.1	-3.6	0.2
O=C(C[n+]1ccc2ccccc2c1)c1ccc2c(c1)OCCO2	-15.8	-0.1	0.3	0.2
COc1cccc(OC)c1C(=O)NC(=S)Nc1ccc(Br)cn1	-17.4	-0.2	-2.4	-0.9
CC(=O)c1c(C)[nH]c(C(=O)OCC(=O)Nc2nc(-c3ccc(C)cc3)cs2)c1C	36.7*	0.7	-13.2	2.1
CC1CCN(Cc2cc(Cn3ccnc3)c3cccnc3c2O)CC1	39.4*	-1.0	109.9*	-0.3
CCCCN(C)c1nc(N)c([N+](=O)[O-])c(N2CCOCC2)n1	1.8	0.0	0.1	4.8
Cc1cc(OCCCNCCO)ccc1C(C)C	64.1*	0.3	31.7	-1.5
O=S(=O)(NCc1ccncc1)c1ccc(Br)s1	34.3*	-0.2	-8.5	3.5
O=[N+]([O-])c1cccc(CN2CCC(N3CCN(Cc4ccccc4)CC3)CC2)c1	-5.5	0.0	22.6	-1.1
COc1ccc(-c2nc3c(=O)n(C)c(=O)nc-3n(C)n2)cc1	98.0*	-0.4	4.7	-9.3
COc1ccc(S(=O)(=O)Nc2cc3c(cc2C(C)=O)OCO3)cc1	38.2*	0.3	11.5	0.9
CC(C)n1cnc2c(Nc3ccccc3)nc(-c3ccc(C(N)=O)cc3)nc21	44.2*	0.1	-1.2	-0.5
CCN(CC)c1ccc(NC(=S)Nc2ccc(S(N)(=O)=O)cc2)cc1	4.8	-0.4	74.4*	-0.1
COc1ccc2c(c1)CC(c1nc3ccc(-c4cn[nH]c4)cc3[nH]1)NC2 (stereo not given)	25.2	0.0	25.5	0.4
CCOc1ccc(C2C(C(=O)OCCOC)=C(C)NC3=C2C(=O)CC(c2ccc(OC)c(OC)c2)C3)cc1 (stereo not given)	8.0	0.7	6.8	-1.6
COc1cc(NC(=O)c2ccc(-c3csc4ccccc34)s2)cc(OC)c1OC	5.7	0.1	2.8	-0.8
CCOC(=O)c1[nH]c(C)c(C(=O)Nc2cccc(F)c2)c1C	42.6*	0.6	7.6	0.4
Cc1ccc(C2Nc3ccc(C(=O)c4ccccc4)cc3NC3=C2C(=O)CCC3)cc1 (stereo not given)	40.9*	0.1	-1.8	-0.6
SMILES	TEAD-YAP block	FBW7 activator	MITF primary	GPR151 activ
CC(C)(C)c1ccc(C(=O)Nc2cccc(F)c2)cc1	41.7*	0.1	0.3	-5.8
Cc1nc2nc(-c3ccc(Cl)cc3Cl)nn2c(C)c1CCC(=O)O	80.2*	-0.2	1.8	0.1
Fc1ccc(-c2cc(N3CCC4(CC3)OCCO4)nc(-c3ccccn3)n2)cc1	15.2	-0.1	9.2	-0.6
CC1C(=O)NN=C1C(=O)N/N=C\c1cccnc1 (stereo not given)	35.2*	-0.1	-9.6	-1.2
CC(=O)c1c(C)[nH]c(C(=O)CSc2nnc(NCc3ccccc3)s2)c1C	42.0*	-0.1	-3.0	-0.4
COc1cc(Nc2cc(C)nc(N3CCN(c4ccccn4)CC3)n2)cc(OC)c1OC	52.5*	-0.1	4.4	2.7
COc1cccc(C(=O)Nc2ccc(N3CCCCC3=O)c(C)c2)c1	75.5*	-0.2	-8.1	-10.6
CC(=O)c1cccc(-c2ccc(Nc3cccc(N(C)C)c3)nc2)c1	-56.6	-1.0	6.3	0.7
O=C(NC1CCCCCC1)c1ccc(Cl)cc1Cl	33.1*	0.0	9.9	-0.6
c1cc(-c2ccc3cnc(Nc4ccc(-n5cnc(N6CCOCC6)n5)cc4)nc3c2)c[nH]1	52.8*	-0.8	5.6	3.8
COc1cc(/C=C2\SC(=Nc3ccc(F)cc3)NC2=O)cc(OC)c1OC	2.9	0.0	2.2	0.2
O=C(O)/C=C\C(=O)Nc1ccc(Cl)c(Cl)c1	0.9	0.1	19.0	0.4
